In PubChem BioAssay (NCATS) one finds activity change, negative = inhibition and max response data, which are given here for 14 compounds.

The test is described as follows: qHTS Assay for Lipid Storage Modulators (AID 1519). For activity change, negative = inhibition: % is set by controls: 0 for no effect and ±100 for the full control effect. As to conditions: Drosophila S3 cells, BODIPY lipid droplet/cell ratio, laser cytometry, cells loaded with oleic acid; for activity change, negative = inhibition: at 57.5 µM (top of the series). The text has this: NIH Molecular Libraries Probe Production Centers Network [MLPCN]
NIH Chemical Genomics Center [NCGC]
Assay Submitter (PI): Beller, Mathias; Max-Planck-Institut fur Biophysikalische Chemie
NCGC Assay Overview: Storing lipids as a reservoir for energy or the anabolism of elementary metabolites is a common feature of probably all cells and is conserved from bacteria to humans. The universal cellular lipid storage organelle is the so-called lipid storage droplet (LD). Although ubiquitous, LDs share a simple structure composed of a hydrophobic core that harbors the storage lipids, which is shielded by a droplet-specific phospholipid monolayer to which proteins are attached. The current model of LD biogenesis involves an incorporation of the lipid core into the membrane leaflets of the endoplasmic reticulum (ER) followed by a subsequent budding-like maturation of a LD, which ultimately pinches off. Once released, LD volume can increase by localized lipogenesis or fusion of existing droplets. Storage lipids are re-mobilized enzymatically by lipase activity. Lipase regulation in the adipocyte is heavily studied and involves multiple components including catecholamine signaling, the LD-associated proteins Perilipin and comparative gene identification-58 (CGI-58) and at least two lipases named hormone sensitive lipase (HSL) and adipocyte triglyceride lipase (ATGL). LD regulation outside of the adipocyte is poorly understood and only few components are known. However, there is an urgent need to learn more about ectopic fat depots as mislocalized storage of lipids, for example in the liver or muscle, is an eminent health problem associated with insulin resistance or the metabolic syndrome. We developed a laser-scanning cytometer assay to enable 1,536-well screening and combined the results of the small molecules screen with an RNAi database based on lipid storage.
NCGC Assay Protocol Summary:
We dispensed 4 uL of cells at 1.25 x 10^6 cells/mL into LoBase Aurora COC 1,536-well plates (black walled, clear bottom) with a bottle-valve solenoid-based dispenser (Aurora) to obtain 5,000 cells/well. Triacsin C (Sigma-Aldrich T-4540), an inhibitor of long-chain fatty acyl CoA synthetase that blocks synthesis of triglycerides, was used as a positive control for lipid under-storage. A total of 23 nL of compound solution of different concentrations were transferred to the assay plates using a Kalypsys pin tool equipped with a 1,536-pin array containing 10-nL slotted pins (FP1S10, 0.457-mm diameter, 50.8 mm long; V&P Scientific). One microliter of oleic acid (400 uM) was added, and the plate was lidded with stainless steel rubber gasket lined lids containing pinholes. […] Fluorescence was detected by excitation of the fluorophores with a 488-nm laser on an Acumen Explorer (TTP Lab Tech). The total intensity in channel 1 (500-530 nm) reflected lipid droplet accumulation. […] The ratio of the total intensity in PMT channel 1 over total intensity of channel 3 was also calculated. Percent activity was computed relative to an internal control (100% inhibited lipid droplet deposition due to the presence of 20 uM Triacsin C), which was added to 32 wells/plate.

[1] abbreviates: measured here: cell count channel max response.
Where [2] appears, read: measured here: lipid channel max response.

Results filed as inconclusive are left out. The source made the active and inactive calls. Calls come from the whole dose curve.

For the compound `C=C1CCC2[C@](C)(CO)C(O)CC[C@]2(C)C1C/C=C1/C(=O)OCC1O` (some centres not stated), the activity change, negative = inhibition is 2.99% (inactive). For the same compound, the max response under setting [1] is 11%. The max response under setting [2] came to 17.4%.

In the case of `CC(C)NC(=O)N1CCC2(CC1)CCN(S(C)(=O)=O)CC2`, the activity change, negative = inhibition was -0.0632% (inactive). Moreover, the max response under setting [1] amounted to 6.33%. Besides, the max response under setting [2] turned out to be 5.94%.

Regarding `Cc1cccc(CNc2ncnc3ccc(-c4cccc(C#N)c4)cc23)c1`, the activity change, negative = inhibition is 0.488% (inactive). For the same compound, under setting [1], the max response was -20.2%. The max response under setting [2] was -19.2%.

`CCNc1ncc2nc(-c3cn(C)c4ccccc34)c(=O)n(C)c2n1`: the activity change, negative = inhibition is 8.66% (inactive). Also, the max response under setting [1] was 19.5%. Under setting [2], the max response turned out to be 27.7%.

As to `O=C(c1ccncc1)N1CCC2(CC1)CN(c1ccccc1)C2`, the activity change, negative = inhibition is 6.84% (inactive). Under setting [1], the max response is 9.42%. The max response under setting [2] worked out at 18.7%.

As to `COc1ccc(-n2c(=O)cnc3cnc(N(C)C)nc32)cc1`, the activity change, negative = inhibition is 5.53% (inactive). Further, the max response under setting [1] came to 17.5%. Further, the max response under setting [2] amounted to 21.2%.

`COc1cccc(Nc2ncc3nc(C)c(=O)n(Cc4cccs4)c3n2)c1`: the activity change, negative = inhibition is -16.2% (inactive). The max response under setting [1] was determined as 12.9%. For the same compound, the max response under setting [2] was -8.07%.

Regarding `COc1ccc(CNc2ncncc2-c2cccnc2)c(OC)c1`, the activity change, negative = inhibition is 4.88% (inactive). Besides, the max response under setting [1] came to 18.2%. The max response under setting [2] is 22.7%.

As to `CN1CCN(c2nc(-c3cccc(C#N)c3)nc3ccccc23)CC1`, the activity change, negative = inhibition is 8.44% (inactive). For the same compound, the max response under setting [1] was found to be 3.27%. Under setting [2], the max response was 7.86%.

As to `Clc1ccccc1-c1ccc2ncnc(N3CCNCC3)c2c1`, the activity change, negative = inhibition is 5.35% (inactive). Also, the max response under setting [1] was found to be 26.7%. Also, the max response under setting [2] was 32.3%.

In the case of `O=C(c1ccco1)N1CCC2(CC1)CCN(c1ncccn1)CC2`, the activity change, negative = inhibition was 5.72% (inactive). For the same compound, the max response under setting [1] was 9.29%. Further, under setting [2], the max response is 18.4%.

Consider `c1ccc(Nc2cc(-c3ccoc3)ncn2)cc1`, for which the activity change, negative = inhibition was 8.08% (inactive). Under setting [1], the max response is 15%. Besides, under setting [2], the max response was 22%.

As to `CC(C)NC(=O)N1CCCC2(CCN(C(=O)c3cccc(F)c3)CC2)C1`, the activity change, negative = inhibition is 3.5% (inactive). Under setting [1], the max response was found to be 20.4%. Under setting [2], the max response came to 27.6%.

As for `COc1ccc(C(=O)N2CCC3(CC2)CN(C(=O)NC(C)C)C3)cc1`, the activity change, negative = inhibition is -0.224% (inactive). Also, the max response under setting [1] is -1.09%. Also, under setting [2], the max response is 0.517%.
